# Data from the supplement of paper PMC12339681.
# Structures can show the parent of a compound that is named as a salt.
# Test system: PBMC-derived induced microglia-like cells (piMGLC)
# Test: synaptosome phagocytic index relative to DMSO control (fraction of DMSO); higher = more phagocytosis
# Details: concentration: 10 uM (2 uM for compounds listed in Table S2); pretreatment time: 24 h; assay time: 3 h
row,Structure (SMILES),synaptosome phagocytic index
1,CC(=O)OCC(=O)[C@@]1(O)[C@H](C)C[C@H]2[C@@H]3CCC4=CC(=O)C=C[C@]4(C)[C@@]3(F)[C@@H](O)C[C@@]21C [Dexamethasone_acetate],0.776
2,CCCCCOC(=O)Nc1nc(=O)n([C@@H]2O[C@H](C)[C@@H](O)[C@H]2O)cc1F [Capecitabine],0.837
3,COc1nccc(-c2c(-c3ccc(F)cc3)ncn2C2CCC(O)CC2)n1 (configuration not stated),0.995
4,CC(C)[C@H]1C(=O)N[C@@H](CCCNC(=N)N)C(=O)NCC(=O)N[C@@H](CC(=O)O)C(=O)N[C@H](Cc2ccccc2)C(=O)N1C [Cilengitide],1.09
5,COCCOC(=O)C1=C(C)NC(C)=C(C(=O)OC(C)C)C1c1cccc([N+](=O)[O-])c1 (configuration not stated) [Nimodipine],0.85
6,CCN(CC)C(=S)SSC(=S)N(CC)CC [Disulfiram],0.784
7,Cc1ccc(Nc2nccc(N(C)c3ccc4c(C)n(C)nc4c3)n2)cc1S(N)(=O)=O [Pazopanib_(Hydrochloride)],0.523
8,O=c1c(-c2ccc(O)cc2)coc2cc(O)cc(O)c12 [Genistein],0.792
9,Cc1cccc(C)c1OCC(=O)N[C@@H](Cc1ccccc1)[C@@H](O)C[C@H](Cc1ccccc1)NC(=O)[C@H](C(C)C)N1CCCNC1=O [Lopinavir],0.253
10,CC(CN(C)C)CN1c2ccccc2CCc2ccccc21 (configuration not stated) [Trimipramine_(maleate)],0.449
11,CN1CCN(C2=Nc3ccccc3Oc3ccc(Cl)cc32)CC1 [Loxapine],0.272
12,CCCCCCCCCC(=O)O [Decanoic_acid],1.32
13,CNC(=O)c1cc(Oc2ccc3nc(N[C@@H]4CCCC[C@H]4O)sc3c2)ccn1,1.21
14,CN1CC[C@H](c2c(O)cc(O)c3c(=O)cc(-c4ccccc4Cl)oc23)[C@H](O)C1 [Flavopiridol],0.936
15,CN(C)CCC=C1c2ccccc2C=Cc2ccccc21 [Cyclobenzaprine_(hydrochloride)],0.59
16,COc1cc(/C=C/C(=O)NCCn2c(C)cc3ccccc32)cc(OC)c1OC,0.832

row,Structure (SMILES),synaptosome phagocytic index
1,Nc1ncnc2c1ncn2[C@@H]1O[C@H](CO)[C@@H](O)[C@H]1O [Adenosine],0.51
2,CN(Cc1cnc2nc(N)nc(N)c2n1)c1ccc(C(=O)N[C@@H](CCC(=O)O)C(=O)O)cc1 [Methotrexate],1.02
3,Cn1cc(-c2ccncc2)c(-c2ccc(OCc3ccc4ccccc4n3)cc2)n1 [Mardepodect],0.723
4,Cn1cc2cc(C(F)(F)c3nnc4ccc(-c5cnn(C6CC6)c5)nn34)c(F)cc2n1 [Bozitinib],0.851
5,CC[C@@]1(O)C(=O)OCc2c1cc1n(c2=O)Cc2cc3c(CN(C)C)c(O)ccc3nc2-1 [Topotecan_(Hydrochloride)],0.354
6,CO[C@H]1C[C@@H]2CC[C@@H](C)[C@@](O)(O2)C(=O)C(=O)N2CCCC[C@H]2C(=O)O[C@H]([C@H](C)C[C@@H]2CC[C@@H](O)[C@H](OC)C2)CC(=O)[C@H](C)/C=C(\C)[C@@H](O)[C@@H](OC)C(=O)[C@H](C)C[C@H](C)/C=C/C=C/C=C/1C [Rapamycin],0.285
7,C[C@@H](O[C@H]1OCCN(Cc2n[nH]c(=O)[nH]2)[C@H]1c1ccc(F)cc1)c1cc(C(F)(F)F)cc(C(F)(F)F)c1 [Aprepitant],1.02
8,Cc1nc2c([nH]1)-c1ccccc1N(C(=O)c1ccc(NC(=O)c3ccccc3-c3ccccc3)cc1)CC2 [Conivaptan_(hydrochloride)],0.827
9,CN1CCC(=C2c3ccccc3C=Cc3ccccc32)CC1 [Cyproheptadine_(hydrochloride)],0.741
10,C[C@@H]1CN(c2cccnc2F)C(=O)c2cc(COc3ccc(Cl)cn3)nn21,1.13
11,COc1cc(C(=O)NCc2ccc(OCCN(C)C)cc2)cc(OC)c1OC [Trimethobenzamide_hydrochloride],1.24
12,O=C1CCC(N2C(=O)c3ccccc3C2=O)C(=O)N1 (configuration not stated) [Thalidomide],0.811
13,CC(C)Cc1ccc(C(C)C(=O)O)cc1 (configuration not stated) [Ibuprofen],0.74
14,CCOc1nc2cccc(C(=O)O)c2n1Cc1ccc(-c2ccccc2-c2nnn[nH]2)cc1 [Candesartan],1.1
15,O=C(O)CCCc1ccccc1 [Sodium_4-phenylbutyrate],0.996
16,CN(C)CCc1c[nH]c2ccc(Cn3cncn3)cc12 [Rizatriptan_(benzoate)],1.11
